Screening results (PubChem BioAssay)
DT40 TDP1 no CPT: qHTS for Inhibitors of human tyrosyl-DNA phosphodiesterase 1 (TDP1): qHTS in cells in absence of CPT. Potency, µM (top dose mostly 46.2 µM), for the others: top-dose activity change, negative = growth inhibition, hits mostly inhibitors. 420,000 tested, 15% active. DT40 Tdp1-/- hTDP1 cells, no CPT, ATP luminescence, 48 h; also: nearly all actives have a fitted effect of over 55% in size
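Stably hTDP1-transfected Tdp1-null chicken DT40 cells were treated with library compounds minus camptothecin and grown for at least 48 hr at 37 °C, after which cellular ATP was quantified by luminescence.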
HT1080NT lethal: kills 2HG-producing HT-1080-NT fibrosarcoma cells | HT-1080-NT fibrosarcoma viability, CellTiter-Glo ATP luminescence, 48 h | 360,000 tested, 1.6% active | AID 686970 | Potency, µM (doses to about 46.1 µM), for the others: at the highest dose activity, negative = less viability, usual class: cytotoxic;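 also: NT is the 2HG producing partner of a matched IDH1 knockdown line; 0% = DMSO-treated cells and -100% = media-only wells without cells; nearly all actives have a fitted effect of over 55% in size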
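Luminescent CellTiter-Glo readout after 48 hours of compound exposure at 37 degrees C defined viability of HT-1080-NT cells. Activity was normalized to DMSO wells and cell-free media wells; concentration-response curves were fitted and assigned curve classes.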
HT1080 IDH1KD tx: kills HT-1080 cells with IDH1 knockdown | HT-1080 IDH1 knockdown viability, ATP luminescence, 48 h | Potency, µM (highest dose often 46.1 µM), for the others: at the top dose activity, negative = toxicity, actives largely listed as cytotoxic | 360,000 tested, 2% active;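 also: 0% = DMSO wells and -100% = cell-free medium wells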
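Cytotoxicity counter-line: IDH1KD HT-1080, 48 h, CellTiter-Glo. Curves classed by r2, magnitude and activity.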
KB-V1 cytotox: kills drug-selected multidrug resistant KB-V1 cells; KB-V1 MDR cells viability, CellTiter-Glo, 72 h; Potency, µM (doses to about 46.1 µM), actives largely listed as cytotoxic; 400,000 tested, 3.4% active; AID 1347076; also: nearly all actives have a fitted effect of over 60% in size
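Cells of the MDR subline KB-V1 are plated, dosed with compound at multiple concentrations, and incubated 72 h at 37 degrees C; CellTiter-Glo is then added and luminescence read after 10 min.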
KB-3-1 tox: kills parental KB-3-1 adenocarcinoma cells; KB-3-1 viability, CellTiter-Glo ATP luminescence, 72 h; Potency, µM (top dose mostly 46.1 µM), hits mostly cytotoxic; 400,000 tested, 1.4% active; also: nearly all actives have a fitted effect of over 60% in size
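Cells are dispensed, compounds pinned in, plates held at 37 °C for 72 h, then CellTiter-Glo is added and luminescence read after 10 minutes. Cell line: parental KB-3-1 in phenol-red-free DMEM, 10% FBS.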
DT40 TDP1 CPT: DT40-hTDP1 cell growth loss with CPT | chicken DT40 Tdp1-/-;hTDP1 cells + 20 nM CPT, ATP luminescence, 48 h | Potency, µM (highest dose often 46.2 µM), for inactives: at the top dose activity change, negative = growth inhibition, most hits filed as inhibitors | 420,000 tested, 12% active | AID 686979; also: nearly all actives have a fitted effect of over 55% in size
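Chicken DT40 Tdp1-/- cells complemented with human TDP1, 400 cells/well, exposed to compounds plus 20 nM camptothecin for at least 48 h at 37 C; viability read as ATP content by CellTiter-Glo luminescence.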
Numbers without * were called inactive; i = inactive; ? = inconclusive; . = no result given; [ ] = another dose, or the depositor's remark. This is a sample that favours compounds with a hit; in the whole collection about 19% have one here. Calls follow the shape of the dose curve; as a rule, active = well fitted curve in the direction sought with a large enough effect; inconclusive = small, poorly fitted or top-dose-only effect, or another doubt; inactive = no such curve, though single readings can be large; an effect the other way counts as inactive or inconclusive. Unless noted, % is scaled to controls: 0 for no effect and ±100 for the full control effect; potency is read from the fitted curve at half-maximal effect.

SMILES	DT40 TDP1 no CPT	HT1080NT lethal	HT1080 IDH1KD tx	KB-V1 cytotox	KB-3-1 tox	DT40 TDP1 CPT
CC(C)(C)CC(C)(C)NCC(O)COc1c(F)cc(Br)cc1F (stereo not given)	23.1µM*	20.6µM*	20.6µM*	20.6µM*	?	?
CCCC(=O)Nc1cc(OC)c(NC(=S)Nc2cccc(C)c2)cc1OC	-23.9%	-7.7%	-5.2%	i	i	?
Cc1ccc2nc(N(CCCN(C)C)C(=O)CCc3ccccc3)sc2c1	?	14.6µM*	16.4µM*	i	i	?
CCOC(=O)c1[nH]c(C)c(C(=O)Nc2ccccc2F)c1C	2.59µM*	?	?	3.66µM*	2.31µM*	2.31µM*
CC(C)(C)c1ccc(C(=O)Nc2ccc(NC(=O)c3ccc(Cl)c(Cl)c3)cc2)cc1	14.6µM*	.	.	i	i	11.6µM*
CCOc1ccc(NC(=S)Nc2cccc3ccccc23)cc1	-13.9%	0.2%	0.5%	?	i	?
COc1ccc(CNc2oc(COc3ccccc3Cl)nc2C#N)cc1	?	-1.0%	-9.5%	i	i	?
CCOc1ccc(NS(=O)(=O)c2ccc3c(c2)N(C(C)=O)CCS3)cc1	?	-2.5%	-17.4%	i	i	?
O=C1COc2ccc(C(=O)CSc3nnc(Cc4cccs4)n3-c3ccccc3)cc2N1	9.2µM*	-8.9%	0.6%	?	i	?
COc1ccc(C(=O)OCC(=O)c2ccc(CNC(C)=O)s2)cc1	-17.2%	-2.3%	-3.4%	i	i	-8.9%
COc1ccc(OC)c(N2C(=O)c3ccccc3C2c2nnnn2-c2ccc3c(c2)OCCO3)c1 (stereo not given)	?	3.6%	3.3%	?	i	?
Cc1ccc(-c2nc(C3CCN(S(=O)(=O)c4ccc(C(C)(C)C)cc4)CC3)no2)cc1	?	2.9%	7.6%	i	i	?
Cc1ccc(NC(=O)/C(=C/c2cccs2)NC(=O)c2ccco2)cc1	-9.5%	6.2%	7.3%	i	i	-16.7%
COc1ccc(-n2c(SCC(=O)N3CCC(C)CC3)nc3c([nH]c4ccccc43)c2=O)cc1	2.3%	.	.	?	?	-1.8%
Cc1cc(NC(=O)c2ccc(C(C)(C)C)cc2)no1	?	2.8%	-7.2%	i	i	6.5%
CCC(Sc1nc2ccccc2c2nc(-c3ccccc3)nn12)C(=O)Nc1cccc(OC)c1 (stereo not given)	18.4µM*	.	.	?	i	?
CC(C)CC(=O)N1CCC(O)(CS(=O)(=O)Cc2ccc(Cl)cc2)CC1	-0.8%	-6.5%	-5.8%	i	i	-29.0%
COc1ccc(CNC(=O)COC(=O)c2c(NC(C)=O)sc(C)c2C)cc1OC	23.1µM*	-13.6%	-19.0%	i	i	?
CCOC(=O)c1[nH]c2ccc(OC)cc2c1NC(=S)N1CCN(c2ccccn2)CC1	-3.3%	2.4%	2.3%	i	i	-6.4%
COCCn1c(SCC(=O)/C=C2\N(C)c3ccccc3C2(C)C)nnc1-c1ccncc1	23.1µM*	-5.2%	-5.0%	i	i	23.1µM*
Cn1c(CNC(=O)c2ccccc2)nnc1SCC(=O)Nc1nccs1	?	7.1%	8.4%	i	i	14.6µM*
Cc1ccc(C)c(N2CCN(C(=O)c3cc(S(=O)(=O)N4CCC(C)CC4)cn3C)CC2)c1	?	.	.	?	?	16.4µM*
CCOC(=O)c1cc(NC(=O)c2ccc(C)cc2)c(=O)n2c1oc1ccc(Cl)cc12	-4.2%	.	.	.	.	-24.9%
COc1ccc(CN2CCC3(CCC(CNC(=O)c4ccnn4C)O3)CC2)c(C)c1C (stereo not given)	?	.	.	.	.	-29.2%
O=C(Nc1cccc(-c2cnc3ccccc3n2)c1)c1ccco1	16.4µM*	1.4%	-10.5%	?	i	?
SMILES	DT40 TDP1 no CPT	HT1080NT lethal	HT1080 IDH1KD tx	KB-V1 cytotox	KB-3-1 tox	DT40 TDP1 CPT
NC(c1ccccc1)c1csc(Nc2ccccn2)n1 (stereo not given)	20.6µM*	-15.8%	-15.1%	i	i	?
O=C1N=C(N2CCCCC2)S/C1=C\c1ccc(Br)cc1	?	6.2%	10.3%	i	i	-22.5%
CCN(CC)CC(O)c1ccc2ccc3ccc(O)cc3c2c1 (stereo not given)	?	-11.8%	-24.9%	i	?	?
CCOC(=O)c1c(NC(=O)C(C)Sc2cn(CCNC(=O)c3c(F)cccc3F)c3ccccc23)sc2c1CCC2 (stereo not given)	16.4µM*	.	.	i	i	20.6µM*
Cc1onc(-c2c(F)cccc2Cl)c1C(=O)Oc1ccccc1	13µM*	-4.8%	1.5%	?	i	?
CCN(CC)S(=O)(=O)c1cc(C(=O)n2cccn2)c(Cl)cc1Cl	-20.1%	9.9%	-2.9%	i	i	-1.1%
O=C1CCCC/C1=N\Nc1ccc(OCc2ccccc2)cc1	-26.2%	?	5.17µM*	i	i	0.4%
Cn1c(N)c(C(=O)COC(=O)c2ccco2)c(=O)n(C)c1=O	-19.9%	11.6%	0.1%	i	i	-6.8%
Cc1ccc(OS(=O)(=O)c2ccc(N3C(=O)CCC3=O)cc2)cc1	-7.5%	0.2%	-18.3%	i	i	-1.8%
Cc1ccccc1OCCSc1nc2ccc(NC(=O)c3cccs3)cc2s1	18.4µM*	.	.	i	?	23.1µM*
CC1(C)CC[C@]2(C(=O)O)CC[C@]3(C)C(=CC[C@@H]4[C@@]5(C)CC[C@H](O)C(C)(C)[C@@H]5CC[C@]43C)[C@@H]2C1	23.1µM*	15.7%	1.6%	i	i	?
O=C(O)Cn1nnnc1-c1ccc(F)cc1	-3.3%	14.9%	4.3%	i	i	0.7%
Cc1ccc(NC(=O)C(C)N2C(=O)C3CC=C(Cl)CC3C2=O)cc1 (stereo not given)	12.2%	10.7%	9.7%	i	i	-13.8%
